Measured values reported in PubChem BioAssay AID2535 (National Center for Advancing Translational Sciences (NCATS), 2010).
Values without a mark were called inactive. Calls come from the whole dose curve; as a rule, active = well fitted curve in the direction sought with a large enough effect; inconclusive = small, poorly fitted or top-dose-only effect, or effect the other way, or another doubt; inactive = no such curve, though single readings can be large or run the other way.

Each molecule was assayed against Pyruvate kinase PKLR (Homo sapiens) (UniProt P30613) (assay: Secondary Concentration-Response Assay for Activators of Human Liver Pyruvate Kinase: for Probe SAR). Conditions: purified hPK-L, ATP production, Kinase-Glo luminescence; series mostly up to 58.3 µM; activity change, positive = activation: at the top concentration.
Sequence of Pyruvate kinase PKLR (Homo sapiens) (P30613 whole entry, looked up): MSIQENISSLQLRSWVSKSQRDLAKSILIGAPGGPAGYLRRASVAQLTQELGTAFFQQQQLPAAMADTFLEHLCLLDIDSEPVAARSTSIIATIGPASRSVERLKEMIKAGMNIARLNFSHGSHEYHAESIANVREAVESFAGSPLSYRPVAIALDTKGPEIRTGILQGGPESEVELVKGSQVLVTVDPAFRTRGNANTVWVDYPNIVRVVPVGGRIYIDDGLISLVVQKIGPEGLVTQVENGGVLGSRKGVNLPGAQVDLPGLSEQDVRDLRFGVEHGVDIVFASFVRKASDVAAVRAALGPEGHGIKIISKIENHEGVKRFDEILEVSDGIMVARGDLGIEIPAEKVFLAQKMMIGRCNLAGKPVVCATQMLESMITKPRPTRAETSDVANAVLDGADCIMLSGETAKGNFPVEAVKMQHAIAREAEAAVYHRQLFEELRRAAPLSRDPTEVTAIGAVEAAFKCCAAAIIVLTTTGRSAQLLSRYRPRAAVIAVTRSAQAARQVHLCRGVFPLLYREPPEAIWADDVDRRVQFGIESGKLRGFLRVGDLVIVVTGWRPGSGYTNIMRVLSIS
Description: NIH Chemical Genomics Center [NCGC]
Matthew G. Vander Heiden, M.D., Ph.D. [Harvard Medical School, 77 Avenue Louis Pasteur, Boston, MA 02115]
Human pyruvate kinase liver (hPK-L) enzyme was supplied as a highly purified (>95% pure) preparation from Harvard Medical School and assayed for its ability to generate ATP from ADP using phosphoenolpyruvate (PEP) as a substrate. ATP generation was detected in a coupled reaction by luciferase-mediated luminescence, an ATP-dependent process. Pyruvate kinase substrates, PEP and ADP, were present in the assay at Km and approximately 10-fold below Km respectively. The enzyme was assayed at an intermediate level of activity to screen for both inhibitors and activators.
NCGC Assay Protocol Summary for L-isoform:
Three uL of substrate mix (at r.t.) in assay buffer (50 mM Imidazole pH7.2, 50 mM KCl, 7 mM MgCl2, 0.01% Tween 20, 0.05% BSA) was dispensed into white solid bottom 1,536 well microtiter plates so that the final concentrations of substrates in the assay were 0.1 mM ADP and 0.5 mM PEP. 23 nL of compound were delivered by a pin tool and 1 uL of enzyme mix (final concentration of 0.1 nM) in assay buffer (4 degree Celsius) was added. Plates were incubated at room temperature for 1 hour. Two uL of detection mix (Kinase-Glo, Promega; at 4 degree Celsius protected from light) was added and luminescence read by a ViewLux (Perkin Elmer) at 1 second exposure/plate. Data were normalized to the uninhibited (row 31). Additionally, a no enzyme and 5-fold enzyme control was dispensed in row 32, split equally between the two conditions.
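Note: 0% = uninhibited enzyme wells on each plate.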

First: Cc1cc(NS(=O)(=O)c2ccc3c(c2)CCC(=O)N3)ccc1F
Second: Cc1ccc(NS(=O)(=O)c2ccc3c(c2)CCC(=O)N3)cc1F
The “activity change, positive = activation” value of the first is lower: 8.02% for the first, 11.7% for the second.

First: COc1cccc(OC2=NS(=O)(=O)c3ccccc32)c1
Second: Cc1cccc(OC2=NS(=O)(=O)c3ccccc32)c1
The “activity change, positive = activation” value of the first is lower: -5.35% for the first, 2.27% for the second.

First: Cc1ccc(Nc2c(-c3ccc(C)o3)nc3cccc(C)n23)cc1
Second: Cc1ccc(-c2nc3cccc(C)n3c2Nc2ccc(F)cc2)o1
The “activity change, positive = activation” value of the first is lower: 4.33% for the first, 4.76% for the second.

Going from COc1cc(F)c(S(=O)(=O)N2CCCN(S(=O)(=O)c3cccc(N)c3)CC2)c(F)c1 to Nc1cccc(S(=O)(=O)N2CCCN(S(=O)(=O)c3ccc4c(c3)OCCO4)CC2)c1, the “activity change, positive = activation” value falls from 22.6% to 11.9%.

First: O=C1CCc2cc(Cl)c(S(=O)(=O)Nc3ccc(Cl)c(Cl)c3)cc2N1
Second: Cc1c(Cl)cccc1NS(=O)(=O)c1cc2c(cc1Cl)CCC(=O)N2
The “activity change, positive = activation” value of the first is lower: 9.66% for the first, 15.3% for the second.

Compared with Cc1ccc(NS(=O)(=O)c2ccc(N3CCCC3=O)cc2)cc1C, CC(=O)N1CCc2cc(S(=O)(=O)Nc3ccc(C)c(C)c3)ccc21 is lower in “activity change, positive = activation” value: 12.3% for the first, 0.328% for the second.

Going from COc1ccc(NS(=O)(=O)c2ccc3c(c2)CCC(=O)N3)cc1 to O=C1CCc2cc(S(=O)(=O)Nc3ccc(-c4ccccc4)cc3)ccc2N1, the “activity change, positive = activation” value rises from 4.38% to 5.78%.

Going from Cc1cc(C)n2c(Nc3ccccc3)c(-c3ccc(C)o3)nc2n1 to Cc1ccc2nc(-c3ccc(C)o3)c(Nc3ccccc3)n2c1, the “activity change, positive = activation” value falls from 7% to 1.62%.

Going from O=C1c2ccccc2C(=O)N1c1cccnc1 to O=C1c2ccccc2C(=O)N1c1cccc(Cl)c1, the “activity change, positive = activation” value rises from -2.26% to 1.41%.

First: Cc1ccc(NS(=O)(=O)c2cc3c(cc2-c2ccco2)NC(=O)CO3)cc1C
Second: Cc1ccc(NS(=O)(=O)c2cc3c(cc2-c2cn[nH]c2)NC(=O)CO3)cc1C
The “activity change, positive = activation” value of the first is higher: 5.64% for the first, -3.69% for the second.

Compared with Cc1ccc(-c2nc3ccccn3c2Nc2ccc(F)cc2)o1, Cc1ccc2nc(-c3ccc(C)o3)c(Nc3ccc(F)cc3)n2c1 is lower in “activity change, positive = activation” value: 2.86% for the first, -1.65% for the second.

Going from Cc1ccc(NS(=O)(=O)c2cc3c(cc2N(C)C)CCC(=O)N3)cc1C to Cc1ccc(NS(=O)(=O)c2cc3c(cc2N2CCC2)NC(=O)CC3)cc1C, the “activity change, positive = activation” value falls from 14.3% to -7.16%.

Going from Cc1ccc2nc(-c3ccc(C)o3)c(NC3CCCC3)n2c1 to Cc1ccn2c(NC3CCCCC3)c(-c3ccc(C)o3)nc2c1, the “activity change, positive = activation” value falls from 7.09% to -25.8%.

Compared with COc1cccc(Cn2ncc3c4sc(SC)cc4n(C)c3c2=O)c1, COc1cc(N2C(=O)c3ccccc3C2=O)c2ncccc2c1 is higher in “activity change, positive = activation” value: 1.35% for the first, 4.29% for the second.

First: O=C1CCc2cc(S(=O)(=O)Nc3cccc(-c4ccccc4)c3)ccc2N1
Second: O=C1CCc2cc(S(=O)(=O)Nc3ccccc3-c3ccccc3)ccc2N1
The “activity change, positive = activation” value of the first is higher: 6.52% for the first, 2.85% for the second.

Going from Cc1ccc(-c2nc3ccccn3c2Nc2ccccc2C)o1 to Cc1ccccc1Nc1c(-c2ccc(Cl)s2)nc2ccccn12, the “activity change, positive = activation” value falls from 3.52% to 1.64%.

Compared with Cc1ccc(NS(=O)(=O)c2ccc3c(ccn3C)c2)cc1C, Cc1ccc(NS(=O)(=O)c2cccc(C(=O)O)c2)cc1C is lower in “activity change, positive = activation” value: 6.76% for the first, 3.56% for the second.

Going from O=C1CCc2cc(S(=O)(=O)Nc3cccc4ccccc34)ccc2N1 to Cc1ccc(NS(=O)(=O)c2cc3c(cc2N2CCCCC2)NC(=O)CC3)cc1C, the “activity change, positive = activation” value falls from 0.398% to -2.91%.

Compared with O=C1c2ccccc2C(=O)N1c1ccc(Cl)cc1, O=C1c2ccccc2C(=O)N1c1ccccn1 is lower in “activity change, positive = activation” value: 2.91% for the first, 2.49% for the second.

Going from Cc1ccc(NS(=O)(=O)c2cc3c(cc2Br)NC(=O)CO3)cc1C to Nc1cc(S(=O)(=O)N2CCN(S(=O)(=O)c3ccc4c(c3)OCCO4)CC2)ccn1, the “activity change, positive = activation” value rises from 14.1% to 21.6%.
